Source: PubChem
Most compounds without a hit are left out; they make up all but 5.7% or so of the library.
FAS-TE inh: FAS thioesterase domain inhibitors, primary screen, biochemical, fluorescence intensity, uHTS. recombinant FAS-TE, OMFH fluorogenic substrate, fluorescence endpoint. inhibition, % at 15 µM. actives 0.67% (n = 360,000). AID 602261, 2012;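 active = compounds whose normalised, plate-corrected inhibition of enzyme fluorescence in the single-dose primary screen is 50% or more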;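 note: 0% = DMSO with enzyme and 100% = substrate without enzyme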
MPTP inh: mitochondrial permeability transition pore inhibitors, primary screen, biochemical, isolated mouse mitochondria, absorbance; Ca2+ swelling absorbance, 30 min; inhibition, % at 10 µM; actives 1.4% (n = 360,000);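 active = inhibition of 50% or more, scaled per plate between neutral and stimulator controls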;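 note: 0% = DMSO wells given calcium and 100% = 1 mM EGTA wells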
GRIN3A LBD mod: binders of NR3A ligand-binding domain, primary screen, biophysical, differential scanning fluorimetry, uHTS; Tm shift relative to glycine control, % at 25 µM; NR3A LBD differential scanning fluorimetry, Tm shift; 0% = protein alone, 100% = glycine-bound protein; actives 2.5% (n = 340,000); AID 1259313, 2017;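 active = melting temperature shift of at least 10% of the positive control shift, at one fixed dose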
rCAG RNA binder: binders of r(CAG) RNA repeats, primary screen, biochemical, fluorescence. r(CAG) RNA repeat, TO-PRO-1 dye displacement fluorescence. inhibition, % at 3 µM. actives 1.3% (n = 370,000). AID 651821, 2012;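 active = inhibition above the plate cutoff, the mean of all test compounds on that plate plus 3 SD, cut at about 35% in these data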;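 note: 0% = DMSO alone and 100% = 100 µM mitoxantrone as full dye displacement; higher means more dye released from RNA so lower well fluorescence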
Myeloid diff 2: induction of myeloid progenitor differentiation, primary screen, cell-based, flow cytometry, MLPCN library. calls only at 10 µM. ER-HoxA9 myeloid progenitors, lysozyme-GFP differentiation. actives 1% (n = 360,000). AID 624256, 2012;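 active = normalized GFP-positive differentiation at or above the plate's own cutoff, the solvent-only control mean plus 3 SD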;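 note: cells exposed to compound for four days before flow analysis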
FAS-TE conf: FAS thioesterase domain inhibitors, confirmation, biochemical, fluorescence intensity, single concentration. shares compounds with FAS-TE inh. AID 624325, 2012. actives 45% (n = 2,300). recombinant FAS-TE, OMFH fluorogenic substrate. inhibition, % at 15 µM;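 active = compounds inhibiting the enzyme by at least 50% at 15 µM in any one of the replicates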;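 note: 0% = enzyme with DMSO only and 100% = wells lacking enzyme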
* hit, by the source's call; i = inactive; ? = inconclusive; nt = not tested or not shown; + = active, no number.

SMILES	FAS-TE inh	MPTP inh	GRIN3A LBD mod	rCAG RNA binder	Myeloid diff 2	FAS-TE conf
Cc1nc2ccccc2n1CC(=O)c1ccc(O)c(O)c1	-4.4	1.9	1.4	-1.3	i	nt
CCCCC(=O)N/N=C/c1cc([N+](=O)[O-])ccc1N1CCOCC1	66.3*	-0.9	0.6	0.7	i	73.5*
CSc1nc(O)c(Nc2ccccc2)c(=O)[nH]1	-1.9	-1.5	-1.9	2.2	i	nt
Cc1ccc(S(=O)(=O)NCCC(=O)NC2CCC(C)CC2)cc1 (stereo not drawn)	-5.2	-0.3	-0.3	1.9	i	nt
CCOC(=O)C1CCN(C(=O)COC(=O)c2ccc([N+](=O)[O-])o2)CC1	0.4	-2.5	2.3	2.3	i	nt
CCCCC(=O)Nc1ccccc1C(=O)OCC(=O)c1ccc2c(c1)OCCO2	56.5*	-1.1	-5.9	8.2	i	29.7
CCOC(=O)c1cnc2c(C)cccc2c1NCc1ccco1	13.3	1.7	nt	-2.6	+	nt
COc1ccc(S(=O)(=O)N(C(=O)c2ccco2)c2cc3sc(=O)oc3c3ccccc23)cc1	89.8*	1.2	-1.7	97.9*	i	33.0
CCCC(C)n1[nH]c(=O)cc1N (stereo not drawn)	-8.5	-2.7	-0.9	-3.7	i	nt
Cc1cccc(NC(=O)CSc2nnc(NC(=O)CN3CCCCC3)s2)c1	nt	nt	nt	4.3	nt	nt
COc1cc(/C=N/NC(=O)Cc2ccccc2)ccc1Oc1ccc([N+](=O)[O-])cc1[N+](=O)[O-]	58.7*	12.2	1.6	3.4	i	13.5
O=C(NCCN1C(=O)S/C(=C\c2ccccc2)C1=O)C1CCN(S(=O)(=O)c2cccs2)CC1	52.7*	4.7	14.8*	-0.8	i	58.0*
CC(=Nc1ccc(Cl)cc1N)c1c(O)cc(C)oc1=O	nt	nt	nt	7.4	nt	nt
COC(=O)N/N=C/c1cc(N=Nc2ccccc2Cl)ccc1O	6.3	5.5	-1.2	21.4	i	nt
COc1ccc(C(=O)NC(C)CCc2ccccc2)cc1[N+](=O)[O-] (stereo not drawn)	51.3*	1.7	1.6	-7.7	nt	51.7*
COCc1cc(C)nc(SCC(=O)Nc2ccccc2N2CCOCC2)c1C#N	5.5	-1.1	1.1	-7.0	i	nt
Cc1sc(N2CCN(S(=O)(=O)c3ccc4c(c3)NC(=O)CO4)CC2)nc1-c1ccccc1	70.5*	0.6	-0.2	7.7	i	68.2*
CCCCCCCC/C=C\CCCCCCCC(=O)NCCO	12.0	-1.1	10.4*	2.5	?	nt
CNC(=O)c1ccccc1C1(O)c2ccccc2CCc2ccccc21	nt	nt	nt	0.8	nt	nt
O=[N+]([O-])c1ccc(OC2OCC(O)C(O)C2O)cc1 (stereo not drawn)	nt	nt	nt	0.0	nt	nt
C[C@@H]1C=CCCO[C@]12C(=O)N(Cc1ccc(F)cc1)c1ccccc12	nt	nt	nt	-1.3	nt	nt
Fc1ccc2nc(-c3ccc(CN4CCC(c5nc6ccccc6[nH]5)CC4)cc3)c(-c3ccccc3)nc2c1	nt	nt	nt	11.7	nt	nt
COc1ccc(C2c3c(ccc4ccccc34)Oc3ncn4nc(-c5ccco5)nc4c32)cc1 (stereo not drawn)	72.1*	1.9	-4.4	6.4	i	13.7
CCOC(=O)c1ccccc1NC(=O)COC(=O)c1cc([N+](=O)[O-])ccc1N1CCOCC1	53.4*	-0.1	1.0	3.5	i	19.0
O=C1OCCN1c1c(-c2ccccc2)c(-c2cccs2)nc2c(-c3ccccc3)cccc12	52.0*	1.4	1.4	nt	i	28.5
SMILES	FAS-TE inh	MPTP inh	GRIN3A LBD mod	rCAG RNA binder	Myeloid diff 2	FAS-TE conf
Cc1cccc([C@@H]2[C@@H]3C(=O)N(Cc4ccccc4)C(=O)[C@@H]3[C@]3(CC(C)C)C(=O)N(c4cccc(Cl)c4)C(=O)N23)c1	71.7*	0.7	-3.3	8.1	i	27.1
Nc1nc2c(ncn2[C@@H]2O[C@H](C(=O)NCC(c3ccccc3)c3ccccc3)[C@@H](O)[C@H]2O)c(=O)[nH]1	nt	nt	nt	6.1	nt	nt
CCc1nc2ccc(C(=O)Nc3cccc(OCC(=O)N(C)C)c3)cn2c1N(C)Cc1cc2ccccc2s1	6.1	-0.8	nt	10.0	i	nt
CCOCCCn1c(=NC(=O)c2cccs2)c(C#N)cc2c(=O)n3cccc(C)c3nc21	55.0*	3.9	-1.9	0.8	i	9.7
O=C(COC(=O)c1c[nH]c(=O)[nH]c1=O)Nc1cccc([N+](=O)[O-])c1	3.7	3.3	-1.6	0.6	i	nt
COC(=O)[C@]12C[C@H](CC(=O)N3CCN(C(=O)C4CC4)CC3)C(=O)N(Cc3ccc4c(c3)OCO4)C1=C[C@H](C(C)C)O[C@@H]2C1CC1	nt	nt	nt	-0.1	nt	nt
Cn1nnnc1SC(C(=O)Nc1ccc(F)cc1)c1ccccc1 (stereo not drawn)	1.0	-0.6	-1.7	-2.0	i	nt
Cc1[nH]n(-c2ccc(Cl)cc2)c(=O)c1C=Nc1ccc(S(=O)(=O)N2CCOCC2)cc1	63.2*	1.6	32.0*	9.2	i	16.1
COc1ccc(C(=O)COC(=O)C(CCSC)NC(=O)COc2ccccc2)cc1 (stereo not drawn)	63.8*	0.6	2.6	-3.6	i	14.5
CCN1C(=O)[C@H]2[C@@H](c3ccc(-c4ccc(C(C)=O)cc4)c(OC)c3)N[C@@](Cc3ccccc3)(C(=O)OC)[C@H]2C1=O	65.3*	0.2	-6.4	0.8	i	36.6
CC(C)OC(=O)/C(C#N)=C/c1ccc(-c2ccc(SC(F)F)cc2)o1	61.4*	2.3	-28.0	1.5	i	9.4
O=C(NCCc1ccccc1F)C1CCCN(c2nc3ccccc3s2)C1 (stereo not drawn)	4.7	-1.5	3.3	5.6	i	nt
CN1C(C(=O)NCc2cccc(Br)c2)CC2Cn3c(nc4cc(Cl)c(Cl)cc43)C21 (stereo not drawn)	57.2*	0.0	-7.3	-1.1	i	43.6*
Cc1ccc(C(=O)NCC(=O)OCc2nnc(-c3ccc([N+](=O)[O-])cc3)o2)s1	53.2*	-0.3	-0.8	11.7	i	64.7*
Cc1cccc(C)c1NC(=O)C(c1ccccc1)N1CCC(c2ccccc2)CC1 (stereo not drawn)	nt	-1.5	nt	1.8	i	nt
COc1ccc(C(CC(=O)Nc2cc([N+](=O)[O-])ccc2OC)c2ccccc2)cc1 (stereo not drawn)	61.4*	0.5	-5.7	10.0	i	49.9*
O=C(O)COc1ccccc1C(Nc1ccccn1)c1cc(Cl)c2cccnc2c1O (stereo not drawn)	53.8*	4.5	-1.7	29.9	i	50.9*
